Common to all, as to experiment: HT-SELEX; high values mean tight binding
Holding throughout (conditions): protein: recombinant; vector His6-GST; dsDNA, one strand shown

Test [1] deals with T1, SALL4 ZFC4 WT (HT-SELEX) (Mus musculus, UniProt Q8BX22 870-940).
T1 sequence: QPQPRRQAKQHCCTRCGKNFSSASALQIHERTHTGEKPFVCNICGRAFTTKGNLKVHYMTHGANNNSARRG
Put shortly:
(§1)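 In triplicate selections of up to 6 cycles, purified recombinant mouse SALL4 zinc finger cluster 4 (residues 870–940, 1 µg) was incubated 10 min at room temperature with library DNA (1.5 µg, then 200 ng) in 100 µl of 10 mM Tris–HCl pH 7.5, 50 mM NaCl, poly(dI-dC) and DTT, and complexes were captured on Ni2+ beads, washed and PCR-amplified. Sequencing was done on MiSeq with scanning for 6-mers. The binding signal is each canonical k-mer's read fraction, reported as fold change against the initial random library.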

The target in test [2] is T2, SALL4 ZFC4 R900W (HT-SELEX) (Mus musculus, UniProt Q8BX22 870-940, R900W).
T2 sequence: T1 sequence with R31W
Summed up:
as §1

Test [3] has as its target T3, SALL4 ZFC4 G921D (HT-SELEX) (Mus musculus, UniProt Q8BX22 870-940, G921D).
T3 sequence: T1 sequence with G52D
Summed up: as §1

Changes are numbered by the printed parent chain.

Consider AATGGG, for which the binding signal was 0.774 ± 0.0508 fold-change vs cycle 0 in test [1], 0.854 ± 0.0662 fold-change vs cycle 0 in test [2] and 0.883 ± 0.0427 fold-change vs cycle 0 in test [3].

As to AGGACC, the binding signal is 0.441 ± 0.038 fold-change vs cycle 0 in test [1], 0.54 ± 0.0359 fold-change vs cycle 0 in test [2] and 0.632 ± 0.0389 fold-change vs cycle 0 in test [3].

Turning to CAAATA, the binding signal is 1.9 ± 0.117 fold-change vs cycle 0 in test [1], 1.72 ± 0.1 fold-change vs cycle 0 in test [2] and 1.55 ± 0.137 fold-change vs cycle 0 in test [3].

Consider ACCTGG, for which the figures for the binding signal in test [1], in test [2] and in test [3] were 0.46 ± 0.021 fold-change vs cycle 0, 0.537 ± 0.0102 fold-change vs cycle 0 and 0.635 ± 0.0393 fold-change vs cycle 0, respectively.

On to AGTCCG, for which the binding signal turned out to be 0.333 ± 0.0345 fold-change vs cycle 0 in test [1], 0.404 ± 0.0391 fold-change vs cycle 0 in test [2] and 0.533 ± 0.0458 fold-change vs cycle 0 in test [3].

For the sequence CTCCAC, the figures for the binding signal in test [1], in test [2] and in test [3] were 0.493 ± 0.0188 fold-change vs cycle 0, 0.564 ± 0.0173 fold-change vs cycle 0 and 0.646 ± 0.0596 fold-change vs cycle 0, respectively.

With GAAGGC, the binding signal came out at 0.304 ± 0.0244 fold-change vs cycle 0 in test [1], 0.39 ± 0.0131 fold-change vs cycle 0 in test [2] and 0.522 ± 0.0691 fold-change vs cycle 0 in test [3].

Turning to TGACCA, the binding signal was determined as 0.72 ± 0.0319 fold-change vs cycle 0 in test [1], 0.823 ± 0.0121 fold-change vs cycle 0 in test [2] and 0.899 ± 0.0281 fold-change vs cycle 0 in test [3].

CGGAAC: the binding signal in test [1] amounted to 0.339 ± 0.0284 fold-change vs cycle 0; in test [2], 0.417 ± 0.0399 fold-change vs cycle 0; in test [3] it was 0.524 ± 0.0677 fold-change vs cycle 0.

Regarding CCTGTC, the binding signal in test [1] is 0.437 ± 0.00717 fold-change vs cycle 0; in test [2] it was 0.533 ± 0.0129 fold-change vs cycle 0; in test [3] it was 0.619 ± 0.0538 fold-change vs cycle 0.

CATGCA: the binding signal was determined as 0.683 ± 0.0413 fold-change vs cycle 0 in test [1], 0.757 ± 0.0296 fold-change vs cycle 0 in test [2] and 0.805 ± 0.0272 fold-change vs cycle 0 in test [3].

Consider AATCTG, for which the binding signal in test [1] worked out at 1.22 ± 0.0563 fold-change vs cycle 0; in test [2] it was 1.28 ± 0.0883 fold-change vs cycle 0; in test [3], 1.25 ± 0.0941 fold-change vs cycle 0.

Regarding ATGACG, the binding signal in test [1] was 0.724 ± 0.0223 fold-change vs cycle 0; in test [2] it was 0.789 ± 0.0467 fold-change vs cycle 0; in test [3], 0.852 ± 0.0204 fold-change vs cycle 0.

Consider CAACTG, for which the binding signal came out at 0.724 ± 0.0172 fold-change vs cycle 0 in test [1], 0.829 ± 0.0401 fold-change vs cycle 0 in test [2] and 0.9 ± 0.0128 fold-change vs cycle 0 in test [3].

For CAAACA, the figures for the binding signal in test [1], in test [2] and in test [3] were 1.04 ± 0.0367 fold-change vs cycle 0, 1.17 ± 0.0357 fold-change vs cycle 0 and 1.18 ± 0.0394 fold-change vs cycle 0, respectively.

Take GACCTC: the binding signal in test [1] stood at 0.415 ± 0.0384 fold-change vs cycle 0; in test [2], 0.51 ± 0.0119 fold-change vs cycle 0; in test [3], 0.644 ± 0.0572 fold-change vs cycle 0.

Take AACGCA: the values for the binding signal in test [1], in test [2] and in test [3] were 0.504 ± 0.0712 fold-change vs cycle 0, 0.544 ± 0.00766 fold-change vs cycle 0 and 0.669 ± 0.0225 fold-change vs cycle 0, respectively.

For the sequence CTGATA, the figures for the binding signal in test [1], in test [2] and in test [3] were 1.39 ± 0.0802 fold-change vs cycle 0, 1.44 ± 0.0817 fold-change vs cycle 0 and 1.36 ± 0.068 fold-change vs cycle 0, respectively.

For TCTGCA, the values for the binding signal in test [1], in test [2] and in test [3] were 0.609 ± 0.0257 fold-change vs cycle 0, 0.678 ± 0.019 fold-change vs cycle 0 and 0.747 ± 0.0393 fold-change vs cycle 0, respectively.

Regarding AAGAGT, the values for the binding signal in test [1], in test [2] and in test [3] were 1.418 ± 0.0105 fold-change vs cycle 0, 1.59 ± 0.0431 fold-change vs cycle 0 and 1.48 ± 0.0973 fold-change vs cycle 0, respectively.

Turning to GCTTAA, the values for the binding signal in test [1], in test [2] and in test [3] were 1.02 ± 0.0584 fold-change vs cycle 0, 1.15 ± 0.0607 fold-change vs cycle 0 and 1.12 ± 0.048 fold-change vs cycle 0, respectively.

For the sequence TAGATA, the binding signal in test [1] was 2.23 ± 0.154 fold-change vs cycle 0; in test [2] it was 2.04 ± 0.12 fold-change vs cycle 0; in test [3] it was 1.84 ± 0.212 fold-change vs cycle 0.

For CGTTAA, the binding signal in test [1] stood at 1.13 ± 0.0737 fold-change vs cycle 0; in test [2], 1.25 ± 0.0783 fold-change vs cycle 0; in test [3], 1.17 ± 0.0825 fold-change vs cycle 0.

As to GGTTGA, the binding signal stood at 0.753 ± 0.0201 fold-change vs cycle 0 in test [1], 0.876 ± 0.0229 fold-change vs cycle 0 in test [2] and 0.9303 ± 0.00634 fold-change vs cycle 0 in test [3].

As for AAGCTG, the binding signal in test [1] is 0.608 ± 0.0202 fold-change vs cycle 0; in test [2], 0.708 ± 0.0215 fold-change vs cycle 0; in test [3], 0.801 ± 0.0274 fold-change vs cycle 0.

CTAGCC: the binding signal was 0.314 ± 0.031 fold-change vs cycle 0 in test [1], 0.395 ± 0.0257 fold-change vs cycle 0 in test [2] and 0.508 ± 0.064 fold-change vs cycle 0 in test [3].

On to ATTCAA, for which the results for the binding signal in test [1], in test [2] and in test [3] were 1.94 ± 0.125 fold-change vs cycle 0, 1.97 ± 0.115 fold-change vs cycle 0 and 1.79 ± 0.158 fold-change vs cycle 0, respectively.

With CCTCCA, the binding signal came out at 0.517 ± 0.0262 fold-change vs cycle 0 in test [1], 0.603 ± 0.0398 fold-change vs cycle 0 in test [2] and 0.687 ± 0.0633 fold-change vs cycle 0 in test [3].

Regarding ATAGCC, the binding signal in test [1] stood at 0.53 ± 0.0341 fold-change vs cycle 0; in test [2] it was 0.6236 ± 0.00564 fold-change vs cycle 0; in test [3], 0.747 ± 0.062 fold-change vs cycle 0.

As for GTGTAA, the binding signal in test [1] stood at 1.24 ± 0.0525 fold-change vs cycle 0; in test [2], 1.37 ± 0.0544 fold-change vs cycle 0; in test [3] it was 1.28 ± 0.0793 fold-change vs cycle 0.

For the origin of these results see article PMC9838217, “Structure of SALL4 zinc finger domain reveals link between AT-rich DNA binding and Okihiro syndrome”.
